Data as given in PubChem BioAssay (NCATS).
The list shows a part of the results. Activity calls are given as the source filed them. The call rests on the fitted dose curve; in most records, active means well fitted curve in the direction sought with a large enough effect; inconclusive means small, poorly fitted or top-dose-only effect, or another doubt; inactive means no such curve, though single readings can be large; an effect the other way counts as inactive or inconclusive.

system: not listed separately; assay: qHTS for small molecule inhibitors of Yes1 kinase: Counter Assay (AID 686950); conditions: series mostly up to 76.9 µM; activity change, negative = inhibition: at the top concentration;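 further: no kinase present so only ADP-Glo detection of a fixed ADP amount is tested; luminescence from ADP-Glo reporting ADP in a fixed ATP and ADP mixture; 0% = DMSO wells with ATP plus ADP and -100% = ATP-only wells without ADP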
How it was run: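 Enzyme-free ADP-Glo interference check: compounds were preincubated 20 min in buffer, then an ATP/ADP mix (0.08 mM ATP, 0.02 mM ADP final) was added for 60 min at room temperature before two-step ADP-Glo luminescence detection.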

| SMILES | activity change, negative = inhibition |
| --- | --- |
| NS(=O)(=O)c1ccc(-c2cc3ccncc3cc2OCc2ccccc2)cc1 | 3.98% (inactive) |
| c1cnn2ncc(-c3ccnc(NCCCN4CCOCC4)n3)c2c1 | 1.83% (inactive) |
| CC1=C(C(=O)Nc2ccc3[nH]ncc3c2)C(c2ccc(F)cc2)N=C(c2ccc(C(F)(F)F)nc2)N1 (stereo not given) | 0.65% (inactive) |
| OCCCNc1nccc(-c2c(-c3ccc(F)cc3)nn3cc(C(F)(F)F)ccc23)n1 | -3.91% (inactive) |
| COc1cc2c(cc1Nc1nc(Nc3ccsc3C(N)=O)c3cc[nH]c3n1)N(C(=O)CN(C)C)CCC2(C)C | 477% (inactive) |
| Fc1ccc(-c2ncn(C3CCNCC3)c2-c2ccnc(Oc3cccc(F)c3)n2)cc1 | -3.48% (inactive) |
| CCCN1CCCC(c2ccc(Nc3nc(Nc4cc(F)ccc4C(N)=O)c4cc[nH]c4n3)c(OC)c2)C1 (stereo not given) | 251% (inactive) |
| Cc1cccc2c(N=Nc3ccc(S(N)(=O)=O)cc3)c(O)[nH]c12 | 0.144% (inactive) |
| Fc1ccc(-c2ncn(C3CCNCC3)c2-c2ccnc(Oc3ccc(Cl)cc3)n2)cc1 | -4.64% (inactive) |
| Fc1ccc(-c2c(-c3ccncc3)nc3n2CCS3)cc1 | 0.28% (inactive) |
| O=S(=O)(CCNCc1ccc(-c2ccc3ncnc(Nc4ccc(OCc5cccc(F)c5)c(Cl)c4)c3c2)o1)c1ccccc1 | 7.85% (inactive) |
| CC(C)(C)c1ccc(Oc2nccc(-c3c(-c4ccc(F)cc4)ncn3C3CCNCC3)n2)cc1 | -5.09% (inactive) |
| CCS(=O)(=O)c1ccc(OC)c(Nc2ncc(-c3ccccc3Cl)o2)c1 | 2.38% (inactive) |
| c1ccc(Nc2ncc(-c3ccccc3)o2)cc1 | -2.5% (inactive) |
| CCN1CCC(CC(=O)Nc2n[nH]c3nnc(-c4cccc(F)c4F)cc23)CC1 | 2.67% (inactive) |
| COc1ccc2ncn(-c3cc(OC(C)c4ccccc4C(F)(F)F)c(C(N)=O)s3)c2c1 (stereo not given) | 8.53% (inactive) |
| CC(Oc1cc(-n2cnc3ccc(OCC(O)CO)cc32)sc1C(N)=O)c1ccccc1Cl (stereo not given) | -0.118% (inactive) |
| COc1ccccc1C1=C(Nc2ccccc2)C(=O)NC1=O | -2.08% (inactive) |
| Fc1cccc(COc2ccc(Nc3ncnc4cc(-c5ccc[nH]5)sc34)cc2Cl)c1 | 1.31% (inactive) |

| SMILES | activity change, negative = inhibition |
| --- | --- |
| CCc1nccc2c1nc(-c1nonc1N)n2CC | 4.09% (inactive) |
| Cc1cccc(Nc2ncc(-c3ccccc3)o2)c1 | -3.11% (inactive) |
| COc1cc(N2CCN(C(C)C)CC2)ccc1Nc1nc(Nc2cccc3ncccc23)c2cc[nH]c2n1 | 3.26% (inactive) |
| O=C(Nc1n[nH]c2cc(-c3ccccc3)ccc12)C1CC1 | -2.7% (inactive) |
| Nc1nccc(-c2c(-c3ccc(F)cc3)nn3cc(C(F)(F)F)ccc23)n1 | 4.35% (inactive) |
| COc1ccc2cc(-c3c(-c4ccncc4)nc(-c4ccc(S(C)=O)cc4)n3C)ccc2c1 (stereo not given) | -0.218% (inactive) |
| CNC(=O)c1cncc(C=Cc2ccccc2C)c1 | 5% (inactive) |
| CNC(=O)c1cccc(C#Cc2cncnc2Nc2ccc(OCc3cccc(F)c3)c(Cl)c2)c1 | 1.17% (inactive) |
| COc1ccccc1Oc1nccc(-c2c(-c3ccc(F)cc3)ncn2C2CCNCC2)n1 | -1.76% (inactive) |
| c1cnn2ncc(-c3ccnc(Nc4ccc5c(c4)OCCO5)n3)c2c1 | -1.82% (inactive) |
| Fc1ccc(-c2ncn(CCCN3CCOCC3)c2-c2ccncc2)cc1 | -2.87% (inactive) |
| COc1ccc2nc3c4nc5ccc(OC)cc5c4c4c(=O)[nH]c(=O)c4c3c2c1 | -2.58% (inactive) |
| O=C(Nc1n[nH]c2cc(-c3ccc(F)cc3)ccc12)C1CC1 | 4.33% (inactive) |
| NC(=O)c1sc(-n2cnc3ccc(C(F)(F)F)cc32)cc1OCc1ccccc1Br | 2.03% (inactive) |
| O=C(Nc1ccc(Oc2ccc3nc(NC(=O)c4ccccc4)[nH]c3c2)cc1)Nc1cc(C(F)(F)F)ccc1F | 6.88% (inactive) |
| CC(=Nc1ccc(S(N)(=O)=O)cc1)c1c(O)[nH]c2ccccc12 | 1.6% (inactive) |
| c1cc(-c2cnn3nc(N4CCOCC4)ccc23)nc(NC2CC2)n1 | 1.81% (inactive) |
| CCN1CCC(C(=O)Nc2n[nH]c3nnc(-c4cccc(F)c4F)cc23)CC1 | 1.59% (inactive) |

target: DNA polymerase iota (Homo sapiens) (UniProt Q9UNA4); assay: qHTS for Inhibitors of Polymerase Iota: Confirmatory Assay for Cherry-picked Compounds (AID 720496); conditions: Pol iota primer extension, TAMRA/BHQ fluorescence; further: potency means the concentration at half of the fitted maximal effect
How it was run: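 Step 1: 10 nM Pol iota with compound, 15 min, room temperature. Step 2: 50 nM final quenched DNA substrate added. Step 3: fluorescence (ex 525, em 598 nm) read at 0 and after 10 min.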

Sequence of DNA polymerase iota (Homo sapiens) (Q9UNA4 whole entry, looked up): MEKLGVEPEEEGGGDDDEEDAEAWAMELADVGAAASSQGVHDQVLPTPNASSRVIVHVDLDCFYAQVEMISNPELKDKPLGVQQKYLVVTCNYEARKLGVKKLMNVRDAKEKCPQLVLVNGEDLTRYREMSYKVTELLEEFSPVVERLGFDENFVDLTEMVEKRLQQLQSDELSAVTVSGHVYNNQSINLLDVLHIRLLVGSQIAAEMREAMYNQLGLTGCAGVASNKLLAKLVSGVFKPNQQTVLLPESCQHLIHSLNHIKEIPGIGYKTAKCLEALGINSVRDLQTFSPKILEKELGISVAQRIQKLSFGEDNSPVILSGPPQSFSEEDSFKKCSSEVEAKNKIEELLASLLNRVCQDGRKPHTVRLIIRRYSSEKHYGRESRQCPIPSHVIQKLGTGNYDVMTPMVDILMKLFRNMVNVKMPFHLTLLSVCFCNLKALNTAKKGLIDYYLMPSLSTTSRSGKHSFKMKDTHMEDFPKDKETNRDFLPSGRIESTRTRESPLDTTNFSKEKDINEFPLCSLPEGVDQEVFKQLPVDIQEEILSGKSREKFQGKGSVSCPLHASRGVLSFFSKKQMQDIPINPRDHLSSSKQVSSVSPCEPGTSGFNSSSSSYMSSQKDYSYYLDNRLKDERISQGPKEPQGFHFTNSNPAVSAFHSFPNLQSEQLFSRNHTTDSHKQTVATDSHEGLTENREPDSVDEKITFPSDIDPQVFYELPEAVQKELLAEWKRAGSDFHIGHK

| SMILES | Potency |
| --- | --- |
| CCN(c1ccc(Cl)cc1)S(=O)(=O)c1nnc(NC(=O)c2ccco2)s1 | 75.2 µM (active) |
| CC(/C=N/NC(=O)c1cc(-c2ccc3ccccc3c2)n[nH]1)=C\c1ccco1 | 75.2 µM (active) |
| CCOC(=O)C1=C(c2ccc(OC)cc2)C(=O)c2ccccc2C1=O | 75.2 µM (active) |
